Experimental data reported in the OligoGym collection.

Target: ENTHD1
Experiment: pooled miR-30 sensor sort-seq; sequence = guide strand
Conditions: shRNA
Also: reference of the scale not given here.

Row | Sequence | sensor-assay potency score (higher = more potent)
1 | TACTTGACCAACATGCTGGTAA | 0.494
2 | TTGTGAACTATTCAGACTCATG | -1.36
3 | TATACTTCTTCTCTGAAGCAGA | -0.435
4 | TTATCATCCATCTGAATGCTGG | -0.718
5 | TTTTATTATGTAACCTTCCAAA | -1.23
6 | TAGTTTGAAAGATACTTGCTAA | -0.328
7 | TTTAACTCCTAACACTAGCATC | -1.32
8 | TAGAAAACAATATAGAGTGGGA | 0.012
9 | TAGAAGACAACTGTTGATGGGA | 0.377

Target: ENTPD8
Experiment: as above
Conditions: shRNA

Row | Sequence | sensor-assay potency score (higher = more potent)
10 | TCAGCATCTGGTCCCGTCCAAA | -1.74
11 | TCAACTGTGAGGTTCTGGGGGA | 0.228
12 | TTGCCTGTCCCTTCAACTGTGA | -0.84
13 | TAGACGCTGTAGTCGGAGCCGT | -0.675
14 | TTCAACTGTGAGGTTCTGGGGG | 0.121
15 | TCAAACACGATCCCAAACTTGA | -0.982
16 | TAGCTGTGAGTGTAGACGCTGT | 0.245
17 | TTGACCAGCGTCCCCAAGCCGT | -1.42
18 | TAGTCGGAGCCGTAGAGGCGAA | -1.54
19 | TAGTTGACAGTGATCCAACCAA | 0.0426
20 | TAGCCGCTGAGGTAGCACGGGT | -0.869

Target: EPAS1
Experiment: as above
Conditions: shRNA

Row | Sequence | sensor-assay potency score (higher = more potent)
21 | TTGTTGTAGACTTTCACCTGGC | 0.403
22 | TCTGTGGACATGTCTTTGCTTT | -0.503
23 | TTTAAGAACATTTCAGAACAGG | -0.533
24 | TTGCTCTTCATACTCCAGCTGT | -0.454
25 | TTCATGTCCATGCTGTGGCGGC | -0.685
26 | TTAGAAGTCATTGAAGGTGGGG | 0.712
27 | TTCAGCTTCAGCTTGTTGGAGA | -0.377
28 | TTTGGCAACAACAATAACGAGG | -0.434
29 | TTGGGTGAACTTATCATTGGGT | 0.697
30 | TTTGTCATGGCACTGAAGCAGT | -0.635
31 | TTGAGGTTGACAGTACGGCCTC | -0.329
32 | TAGAACACCTCCGTCTCCTTGC | 0.306
33 | TTGTGTGTTCGCAGGAAGCTGA | -0.595
34 | TCACACATGATGATGAGGCAGG | -0.0655
35 | TTTCAGGTACAAGTTGTCCATC | -1.4
36 | TTGAACAGGGATTCAGTCTGGT | 0.262
37 | TAGTATGGACAGTTGTGTGTGA | -0.0372
38 | TAGTTGACACACATGATGCACT | -0.913
39 | TTCACCTCACAGTCATATCTGG | -0.278
40 | TACAAGTTGTCCATCTGCTGGT | 0.354
